# esBAF inh: inhibitors of esBAF chromatin remodeling in mouse ES cells. Bmi1-luciferase knock-in reporter, 24 h; 100% = twice the neutral-well signal. reporter increase, % at 12.5 µM. hit rate 2% among 350,000; in the data active means activation above about 40%; inconclusive means no clear call, values can overlap the other calls;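 further: 0% = median of the plate's neutral control wells and 100% = double that signal; a rise in the Bmi1 reporter signal indicates esBAF inhibition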
# ssDAF12 agonist: activators of S. stercoralis DAF-12 nuclear receptor | activation, % at 6.8 µM | hit rate 1% among 370,000 | HEK293 ssDAF-12/GRIP1 lit1-tk-luc reporter, luminescence; % of 3 µM dafachronic acid response;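 active means activation above the mean over all tested compounds plus 3 SD, cut at about 0.9% in these data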;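 further: 0% = DMSO-only wells and 100% = 3 µM delta7-dafachronic acid wells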
# DAX1 inh: blocks DAX1 repression of SF-1 activated StAR promoter; HEK293T StAR-luciferase reporter, SF-1/DAX-1 repression relief; inhibition, % at 6.8 µM; hit rate 1.1% among 370,000;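 active means inhibition above the mean over all tested compounds plus 3 SD, cut at about 3.6% in these data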;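 further: 0% = DAX-1 cells with DMSO and 100% = cells lacking DAX-1 with DMSO; higher inhibition means more luminescence from relief of DAX-1 repression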
# hgDAF12 agonist: agonists of H. glycines DAF-12 nuclear receptor. activation, % at 6.8 µM. HEK293 GAL4-hgDAF12 UAS-luciferase reporter, agonist luminescence; normalized to butyrate control. hit rate 1.8% among 370,000;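 active means activation above a cutoff set at the mean of all screened compounds plus 3 SD, cut at about 10% in these data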;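 further: 0% = DMSO wells and 100% = sodium butyrate wells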
# Wnt bcat act: activates Wnt/beta-catenin signaling in a reporter cell assay; activator, plate reader; activation, % at 9.35 µM; hit rate 1.2% among 300,000; in the data active means activation above about 30%, passing the limit was not always enough; inconclusive means no clear call, values can overlap the other calls;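 further: 0% = neutral control wells and 100% = positive control wells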
# hcDAF-12 act: activates DAF-12 receptor from parasite H. contortus; HEK293 hcDAF-12 lit1-tk-luc reporter, luminescence; 0% DMSO, 100% Δ7-dafachronic acid; activation, % at 6.8 µM; hit rate 1.4% among 370,000; AID 652067;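 active means activation above the mean of all tested compounds plus 3 SD, cut at about 5.5% in these data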;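 further: 100% = response to 3 µM Δ7-dafachronic acid high control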
# esBAF Ring1 qPCR: de-represses Ring1 in mouse ESCs, confirming esBAF inhibition; shares compounds with esBAF inh; mouse ESC E14, Ring1 mRNA RT-qPCR fold change; fold change at 33 µM; 550 tested, under 10 active; AID 743176;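 active means Ring1 gene expression raised more than 2-fold over untreated cells in both replicates at either tested dose; inconclusive means only one replicate above 2-fold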;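 further: Ring1 transcript normalised to actin housekeeping signal by TaqMan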
# esBAF Fgf4 qPCR: represses Fgf4 in mouse ESCs, confirming esBAF inhibition | shares compounds with esBAF inh | mouse ESC E14, Fgf4 mRNA qPCR fold change; stronger effect = lower value | Fgf4 expression fold change at 33 µM | hit rate 4% among 550 | AID 743177;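 active means Fgf4 expression under 0.8 fold of control in both repeat measurements at one or both tested doses; inconclusive means under 0.8 fold in just a single repeat measurement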;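 further: Fgf4 transcript normalised to actin in duplex TaqMan qPCR; cells exposed to compound for 24 h before lysis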
# Bmi1 derepress: confirmation of esBAF inhibitors: Bmi1 de-repression in mouse ESCs; fold change at 33 µM; shares compounds with esBAF inh; mouse ESE14 ES cells, Bmi1 mRNA qPCR fold; stronger effect = higher value; 550 tested, under 10 active; AID 743180;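 active means Bmi1 expression fold change above 6 at either tested concentration, seen in replicate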
# A549 tox SP: cytotoxicity in A549 cells; shares compounds with esBAF inh; plate reader; cell viability change % (negative = cytotoxic), % at 25 µM, hits read low; 550 tested, under 10 active; AID 743188; call rule not given here
# HepG2 cytotox SP: cytotoxicity in HepG2 cells; shares compounds with esBAF inh; plate reader; stronger effect = lower value; activity change, negative = inhibition, % at 25 µM; hit rate 4% among 550; AID 743189; in the data active means activity change below about -50%
# HEK293 cytotox SP: HEK293 cell cytotoxicity at single point; activity change, negative = inhibition, % at 25 µM, hits read low; hit rate 3% among 550; AID 743190; shares compounds with esBAF inh; plate reader; in the data active means activity change below about -38%, passing the limit was not always enough
# * marks the source's active call; other numbers are inactive results; ? = inconclusive; / = no result shown. Sampled rows, rich in hits. Any-hit rate of the full collection: about 4.2%.
SMILES,esBAF inh,ssDAF12 agonist,DAX1 inh,hgDAF12 agonist,Wnt bcat act,hcDAF-12 act,esBAF Ring1 qPCR,esBAF Fgf4 qPCR,Bmi1 derepress,A549 tox SP,HepG2 cytotox SP,HEK293 cytotox SP
C[C@H]1CN([C@@H](C)CO)C(=O)c2cc(C#CCc3ccccc3)cnc2O[C@H]1CN(C)C(=O)Cc1cccnc1,-7.5,/,/,/,/,/,/,/,/,/,/,/
COc1ccc(-c2csc(C(O)c3ccccc3)n2)cc1 (configuration not stated),92.3*,-0.2,3.8*,4.6,-2.9,2.6,1.41,?,1.57,-2.3,3.8,-10.3
O=C(CC1CC1)Nc1ccc2c(c1)[C@H]1C[C@@H](CC(=O)N3CCCCC3)O[C@H](CO)[C@H]1O2,3.0,/,/,/,/,/,/,/,/,/,/,/
C[C@H]1CN([C@@H](C)CO)S(=O)(=O)c2ccc(C#CC3(O)CCCC3)cc2O[C@@H]1CN(C)C(=O)Cc1ccncc1,1.9,/,/,/,/,/,/,/,/,/,/,/
Cc1noc(C)c1S(=O)(=O)N(C)C[C@H]1OCCCC[C@@H](C)Oc2ccc(NC(=O)C3CCCCC3)cc2C(=O)N([C@H](C)CO)C[C@H]1C,-5.8,/,/,/,/,/,/,/,/,/,/,/
O=C(Nc1ccc(Cl)c(Cl)c1)Nc1ccccc1O,73.6*,0.0,1.4,10.3,10.0,5.5,1.65,?,1.73,4.6,-5.5,3.8
O=C(Cc1ccccn1)N[C@@H]1CC[C@H](CCNC(=O)c2cc(Cl)cc(Cl)c2)O[C@H]1CO,1.4,/,/,/,/,/,/,/,/,/,/,/
O=C(COC(=O)C1=Cc2ccccc2OC1)NCc1ccccc1,-2.6,-0.7,0.0,2.2,1.1,-1.0,/,/,/,/,/,/
Cc1noc(C)c1NC(=O)N(C)C[C@H]1Oc2ccc(NC(=O)Nc3ccc(C(F)(F)F)cc3)cc2C(=O)N([C@@H](C)CO)C[C@@H]1C,1.0,/,/,/,/,/,/,/,/,/,/,/
Cc1ccc(C)c(N2CCN(C(=O)CCc3nc(-c4ccccc4C(F)(F)F)no3)CC2)c1,72.7*,0.0,2.6,5.3,34.1*,1.5,1.31,0.963,1.6,-4.7,-20.6,-10.0
O=C(CCN1C(=O)/C(=C/C=C/c2ccccc2)SC1=S)Nc1cccnc1,66.6*,-1.2,0.5,0.3,21.0,2.0,1.2,0.591*,3.99,-10.4,-5.4,-5.0
CC1CCc2c(sc(NC(=O)c3cccn3C)c2C(N)=O)C1 (configuration not stated),70.9*,-0.6,2.5,7.1,8.0,3.9,1.07,1.02,1.52,-11.4,-17.4,-19.5
Cc1ccc(C(=O)Nc2ccc(Br)c(C(F)(F)F)c2)cc1,73.6*,-1.3,-0.8,9.9,/,-0.3,1.14,0.926,2.8,-4.8,6.9,-55.6*
COc1ccc(Nc2cc(C)c3c(O)cccc3n2)cc1,56.5*,-1.1,0.3,11.5*,0.1,0.9,1.36,1.22,1.22,-7.6,5.9,-13.4
COc1ccc(/C=C(/C#N)c2cccnc2)cc1OC,5.1,-1.3,-0.5,2.0,-4.3,-0.8,/,/,/,/,/,/
COc1ccccc1C(=O)N1C[C@H]2[C@@H](c3ccccc31)[C@H](CO)N2Cc1ccc(F)cc1,-0.8,/,/,/,/,/,/,/,/,/,/,/
CN(Cc1ccccn1)C(=O)c1cc(COc2ccc(F)c(F)c2)on1,72.6*,-0.4,0.3,6.4,2.4,4.2,1.14,0.967,1.06,-13.1,-12.9,-15.9
CN(C)c1ccc(CNc2nc3cc(-c4ccc(F)cc4)sc3c(=O)n2C)cc1,76.6*,-1.2,-1.2,0.8,23.6,0.9,0.979,0.92,1.97,-2.6,-2.0,-26.1
COc1ccc(S(=O)(=O)N(C)C[C@H]2Oc3c(NC(=O)Nc4ccc(C(F)(F)F)cc4)cccc3C(=O)N([C@@H](C)CO)C[C@H]2C)cc1,13.7,/,/,/,/,/,/,/,/,/,/,/
COC(=O)c1c(-c2ccc(SC)cc2)sc2ccc(OC)cc12,98.6*,0.8,1.0,7.8,57.8*,3.7,1.28,0.829,1.87,5.5,4.4,-5.3
O=C(Nc1ccccc1)Nc1nnc(/C=C/c2ccccc2Cl)s1,/,-1.4,0.3,2.4,/,0.1,/,/,/,/,/,/
CCOC(=O)c1[nH]c2ccc(Br)cc2c1NC(=O)CCN1CCC(C)CC1,14.5,-0.5,-0.6,-0.2,4.2,-0.7,/,/,/,/,/,/
Cc1ccc(Nc2ncnc3sc(C)c(C)c23)cc1,59.5*,0.3,0.3,9.6,/,2.9,1.16,0.917,1.38,-2.2,-11.5,-2.7
CC(=O)c1ccc(NC(=O)c2cc(C)nc3ccccc23)cc1,62.0*,-0.9,0.5,8.9,4.8,0.0,1.35,1.09,1.52,4.3,-26.7,-3.4
Cc1cc(C)c2c(N)c(C(=O)Nc3ccccc3Br)sc2n1,60.6*,-1.0,0.3,1.9,12.5,1.1,1.29,0.938,1.87,6.9,-14.1,7.5
SMILES,esBAF inh,ssDAF12 agonist,DAX1 inh,hgDAF12 agonist,Wnt bcat act,hcDAF-12 act,esBAF Ring1 qPCR,esBAF Fgf4 qPCR,Bmi1 derepress,A549 tox SP,HepG2 cytotox SP,HEK293 cytotox SP
C[C@H](CO)N1C[C@H](C)[C@@H](CN(C)C)Oc2ccc(NS(C)(=O)=O)cc2CC1=O,2.5,/,/,/,/,/,/,/,/,/,/,/
CC(O)(c1ccccc1)c1nc(-c2cccc(C(=O)O)c2)cs1 (configuration not stated),69.0*,-0.3,3.4,10.5*,27.1,3.1,1.1,0.83,1.17,-9.4,2.5,-13.6
Cc1ccc2nsnc2c1NC(=O)c1sc2ccccc2c1Cl,/,-1.8,-0.4,0.1,/,-0.1,/,/,/,/,/,/
CN(C)C(=O)[C@H]1[C@H](CO)[C@H]2Cn3c(ccc(-c4ccccc4F)c3=O)[C@H]2N1C(=O)c1cnccn1,-1.5,/,/,/,/,/,/,/,/,/,/,/
O=C(Nc1ccc(F)cc1)c1ccccc1F,85.1*,-0.9,2.2,3.6,22.2,6.3*,1.3,1.03,1.58,-11.0,-3.4,-15.6
COCC(=O)Nc1ccc2c(c1)C(=O)N(C)C[C@H](OC)[C@@H](C)CN(Cc1cccnc1)[C@H](C)CO2,0.7,/,/,/,/,/,/,/,/,/,/,/
CCc1ccccc1NC(=O)c1cc(-c2cccc(O)c2)on1,78.6*,-0.9,1.1,11.1*,20.7,-2.1,1.21,?,1.2,-16.5,-10.8,-18.3
Clc1ccc(N/N=C/c2cccnc2)cc1,69.7*,-1.2,0.4,4.0,/,6.0*,1.11,0.963,1.84,-0.3,-10.9,-12.5
CCN(C(=O)CN1C(=O)S/C(=C\C=C\c2ccccc2)C1=O)C1CCS(=O)(=O)C1 (configuration not stated),55.2*,-0.9,1.1,-0.5,3.8,1.4,0.965,?,2.01,-1.3,-26.9,4.4

# High-throughput results (PubChem BioAssay)
